{"source": "PubChem BioAssay (NCI)", "note": "Values joined by “and” are separate entries in the source; they are usually repeats but may differ in a detail not shown here. Equal entries are not always repeated. This is part of a sample that, as a whole, favours compounds with a hit. Of some 83,000 tested, about 20% had one in any assay.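 The test compound was applied at a single concentration to cells in 96-well plates for 48 hours, and percent growth was recorded.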 Active and inactive are the calls of the source. How the source made its calls: active means growth percent below 10; inactive means the rest.", "data": [{"tested_on": "IGROV1 ovarian", "assay": "NCI-60 one-dose screen, 48 h (100 = growth as untreated, 0 = no growth, -100 = all killed)", "conditions": "10 µM unless noted", "values": [{"smiles": "CCc1cc(C)cc(O)c1", "growth": "92% (inactive)"}, {"smiles": "NN1CCOC(c2ccccc2)C1", "note": "(stereo unspecified)", "growth": "122% (inactive)"}, {"smiles": "ClCCOCCOc1ccc(C2CCCCC2)cc1", "growth": "117% (inactive)"}, {"smiles": "O=c1n(CC2CO2)c(=O)n(CC2CO2)c(=O)n1CC1CO1", "note": "(stereo unspecified)", "growth": "52.3% (inactive)"}, {"smiles": "Cc1ccc(S(=O)(=O)c2ccccc2)cc1", "growth": "45.4% (inactive)"}, {"smiles": "O=C(/C=C/c1ccccc1)c1ccccc1", "growth": "84.7% (inactive)"}, {"smiles": "Cc1cc(-c2ccc(N=Nc3ccc4c(S(=O)(=O)O)cc(S(=O)(=O)O)c(N)c4c3O)c(C)c2)ccc1N=Nc1ccc2c(S(=O)(=O)O)cc(S(=O)(=O)O)c(N)c2c1O", "growth": "78.5% (inactive)"}, {"smiles": "c1ccc(CNCCNCc2ccccc2)cc1", "growth": "120% (inactive)"}, {"smiles": "Cc1cc2ccccc2cn1", "growth": "144% (inactive)"}, {"smiles": "OC1COC(OCc2ccccc2)C(O)C1O", "note": "(stereo unspecified)", "growth": "92.4% (inactive)"}, {"smiles": "O=C(O)CCCl", "growth": "107% (inactive)"}, {"smiles": "C#CCOC(=O)Nc1ccccc1", "growth": "109% (inactive)"}, {"smiles": "CC(C)C(C)(C)c1ccc(O)cc1", "growth": "111% (inactive)"}, {"smiles": "Cc1cc(-c2cc(C)c(O)c(C)c2)cc(C)c1O", "growth": "100% (inactive)"}, {"smiles": "CC1(C)COC(=S)N1", "growth": "95.8% (inactive)"}, {"smiles": "CCOC(=O)c1c(C)cc(=O)oc1C", "growth": "99.2% (inactive)"}, {"smiles": "CC[C@H](CC[C@@H](C)[C@H]1CC[C@H]2[C@@H]3CC=C4C[C@@H](O)CC[C@]4(C)[C@H]3CC[C@]12C)C(C)C", "growth": "111% (inactive)"}, {"smiles": "CN1CNC(=O)NC1", "growth": "137% (inactive) and 97.8% (inactive)"}, {"smiles": "CC1CCC2(OC1)OC1CC3C4CC=C5CC(O)CCC5(C)C4CCC3(C)C1C2C", "note": "(stereo unspecified)", "growth": "67.5% (inactive)"}, {"smiles": "COc1cc(C(O)C2C(=O)OCC2C2(c3ccc4c(c3)OCO4)SCCCS2)cc(OC)c1OC", "note": "(stereo unspecified)", "growth": "94.5% (inactive)"}, {"smiles": "Cn1cnc([N+](=O)[O-])c1Sc1ncn[nH]1", "growth": "105% (inactive)"}, {"smiles": "O=c1[nH]cnc2c1ncn2C1OC(CO)C(O)C1O", "note": "(stereo unspecified)", "growth": "118% (inactive) and 133% (inactive) and 64.6% (inactive)"}, {"smiles": "CC(=O)OCC1OC(OC(C)=O)C(OC(C)=O)C(OC(C)=O)C1OC(C)=O", "note": "(stereo unspecified)", "growth": "108% (inactive) and 105% (inactive)"}, {"smiles": "O=C1c2c(O)ccc(O)c2C(=O)c2c(NCCNCCO)ccc(NCCNCCO)c21", "growth": "-10.4% (active) and -56.7% (active)"}, {"smiles": "c1ccc(-c2nc3ccccc3s2)cc1", "growth": "75.4% (inactive)"}, {"smiles": "CCCCCCCCCCCCCCCCC(C(=O)O)C(O)(CC(=O)O)C(=O)O", "note": "(stereo unspecified)", "growth": "109% (inactive) and -21.4% (active)"}, {"smiles": "Nc1cc(N)c(N)cc1N", "growth": "47.6% (inactive)"}, {"smiles": "O=[N+]([O-])c1cccc(SSc2cccc([N+](=O)[O-])c2)c1", "growth": "109% (inactive)"}, {"smiles": "Oc1ccc(Cc2ccccc2Cl)c(O)c1", "growth": "94.7% (inactive)"}, {"smiles": "OCCN1CCCCCCC1", "growth": "104% (inactive)"}, {"smiles": "CC1CCC(C(C)C)C(NNC(N)=O)C1", "note": "(stereo unspecified)", "growth": "110% (inactive)"}, {"smiles": "Fc1ccc([I+]c2ccc(F)cc2)cc1", "growth": "62.4% (inactive)"}, {"smiles": "CC1=C/C(O)CC(=O)Cc2nc(co2)C(=O)N2CCC=C2C(=O)OC(C(C)C)C(C)/C=C\\C(=O)NC/C=C\\1", "note": "(stereo unspecified)", "growth": "3.64% (active)"}, {"smiles": "O=C1OC(c2ccccc2)=N/C1=C\\c1ccccc1", "growth": "99.1% (inactive)"}]}, {"tested_on": "OVCAR-3 ovarian", "assay": "NCI-60 one-dose screen, 48 h (100 = growth as untreated, 0 = no growth, -100 = all killed)", "conditions": "10 µM unless noted", "values": [{"smiles": "CCc1cc(C)cc(O)c1", "growth": "126% (inactive)"}, {"smiles": "NN1CCOC(c2ccccc2)C1", "note": "(stereo unspecified)", "growth": "106% (inactive)"}, {"smiles": "ClCCOCCOc1ccc(C2CCCCC2)cc1", "growth": "103% (inactive)"}, {"smiles": "O=c1n(CC2CO2)c(=O)n(CC2CO2)c(=O)n1CC1CO1", "note": "(stereo unspecified)", "growth": "79.2% (inactive)"}, {"smiles": "Cc1ccc(S(=O)(=O)c2ccccc2)cc1", "growth": "-38.9% (active)"}, {"smiles": "O=C(/C=C/c1ccccc1)c1ccccc1", "growth": "98.7% (inactive)"}, {"smiles": "Cc1cc(-c2ccc(N=Nc3ccc4c(S(=O)(=O)O)cc(S(=O)(=O)O)c(N)c4c3O)c(C)c2)ccc1N=Nc1ccc2c(S(=O)(=O)O)cc(S(=O)(=O)O)c(N)c2c1O", "growth": "95.5% (inactive)"}, {"smiles": "c1ccc(CNCCNCc2ccccc2)cc1", "growth": "121% (inactive)"}, {"smiles": "Cc1cc2ccccc2cn1", "growth": "112% (inactive) and 111% (inactive)"}, {"smiles": "OC1COC(OCc2ccccc2)C(O)C1O", "note": "(stereo unspecified)", "growth": "106% (inactive)"}, {"smiles": "CCCCCCCCCCCCCCCc1ccc(N)c(OC2OC(CO)C(O)C(O)C2O)c1", "note": "(stereo unspecified)", "growth": "93.6% (inactive)"}, {"smiles": "O=C(O)CCCl", "growth": "115% (inactive)"}, {"smiles": "C#CCOC(=O)Nc1ccccc1", "growth": "115% (inactive)"}, {"smiles": "CC(C)C(C)(C)c1ccc(O)cc1", "growth": "105% (inactive)"}, {"smiles": "Cc1cc(-c2cc(C)c(O)c(C)c2)cc(C)c1O", "growth": "97.2% (inactive)"}, {"smiles": "CC1(C)COC(=S)N1", "growth": "110% (inactive)"}, {"smiles": "CCOC(=O)c1c(C)cc(=O)oc1C", "growth": "121% (inactive)"}, {"smiles": "CC[C@H](CC[C@@H](C)[C@H]1CC[C@H]2[C@@H]3CC=C4C[C@@H](O)CC[C@]4(C)[C@H]3CC[C@]12C)C(C)C", "growth": "112% (inactive) and 108% (inactive)"}, {"smiles": "CN1CNC(=O)NC1", "growth": "112% (inactive) and 107% (inactive)"}, {"smiles": "CC1CCC2(OC1)OC1CC3C4CC=C5CC(O)CCC5(C)C4CCC3(C)C1C2C", "note": "(stereo unspecified)", "growth": "105% (inactive)"}, {"smiles": "COc1cc(C(O)C2C(=O)OCC2C2(c3ccc4c(c3)OCO4)SCCCS2)cc(OC)c1OC", "note": "(stereo unspecified)", "growth": "105% (inactive)"}, {"smiles": "Nc1nc(N)c2[nH]cnc2n1", "growth": "97.8% (inactive)"}, {"smiles": "Cn1cnc([N+](=O)[O-])c1Sc1ncn[nH]1", "growth": "119% (inactive)"}, {"smiles": "O=c1[nH]cnc2c1ncn2C1OC(CO)C(O)C1O", "note": "(stereo unspecified)", "growth": "113% (inactive) and 111% (inactive) and 107% (inactive)"}, {"smiles": "CC(=O)OCC1OC(OC(C)=O)C(OC(C)=O)C(OC(C)=O)C1OC(C)=O", "note": "(stereo unspecified)", "growth": "110% (inactive) and 107% (inactive)"}, {"smiles": "O=C1c2c(O)ccc(O)c2C(=O)c2c(NCCNCCO)ccc(NCCNCCO)c21", "growth": "-50.5% (active) and -31.7% (active)"}, {"smiles": "c1ccc(-c2nc3ccccc3s2)cc1", "growth": "105% (inactive)"}, {"smiles": "CCCCCCCCCCCCCCCCC(C(=O)O)C(O)(CC(=O)O)C(=O)O", "note": "(stereo unspecified)", "growth": "111% (inactive) and -3.72% (active)"}, {"smiles": "Nc1cc(N)c(N)cc1N", "growth": "-55.1% (active)"}, {"smiles": "O=[N+]([O-])c1cccc(SSc2cccc([N+](=O)[O-])c2)c1", "growth": "127% (inactive)"}, {"smiles": "OCCN1CCCCCCC1", "growth": "111% (inactive)"}, {"smiles": "CC1CCC(C(C)C)C(NNC(N)=O)C1", "note": "(stereo unspecified)", "growth": "103% (inactive)"}, {"smiles": "Fc1ccc([I+]c2ccc(F)cc2)cc1", "growth": "64.9% (inactive)"}, {"smiles": "CC1=C/C(O)CC(=O)Cc2nc(co2)C(=O)N2CCC=C2C(=O)OC(C(C)C)C(C)/C=C\\C(=O)NC/C=C\\1", "note": "(stereo unspecified)", "growth": "85% (inactive)"}, {"smiles": "COc1ccc2cc1Oc1ccc(cc1)C[C@H]1c3cc(c(OC)cc3CCN1C)Oc1c(OC)c(OC)cc3c1[C@H](C2)N(C)CC3", "growth": "70.4% (inactive)"}, {"smiles": "O=C1OC(c2ccccc2)=N/C1=C\\c1ccccc1", "growth": "111% (inactive)"}, {"smiles": "COc1ccc(Nc2ccc3ccccc3c2)cc1", "growth": "78.7% (inactive)"}]}]}
